UDG counter – counter-screen for AID inhibitors: uracil-DNA glycosylase inhibition | FRET deamination/UDG coupled assay, UDG read, 4 h | Potency, µM (doses to about 115 µM), usual class: inhibitors | hit rate 0.14% among 91,000; further: nearly all actives have a fitted effect of over 65% in size
AID inh – activation induced cytidine deaminase inhibition | Q9GZX7 | Potency, µM (series often up to 115 µM), actives largely listed as inhibitors | hit rate 0.32% among 91,000 | AID deamination FRET fluorescence, UDG-coupled, 4 h; further: nearly all actives have a fitted effect of over 25% in size
Target sequence (Q9GZX7 whole entry, looked up): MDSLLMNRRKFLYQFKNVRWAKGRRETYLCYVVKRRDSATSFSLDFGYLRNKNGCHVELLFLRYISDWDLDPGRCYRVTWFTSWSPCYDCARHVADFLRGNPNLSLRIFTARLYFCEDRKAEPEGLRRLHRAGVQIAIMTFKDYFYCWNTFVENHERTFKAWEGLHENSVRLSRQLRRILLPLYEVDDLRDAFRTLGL
A number is an active result. This is a sample that favours compounds with a hit; in the whole collection about 0.47% have one here. The call rests on the fitted dose curve; in most records, active means well fitted curve in the direction sought with a large enough effect; inconclusive means small, poorly fitted or top-dose-only effect, or another doubt; inactive means no such curve, though single readings can be large; an effect the other way counts as inactive or inconclusive.

O=C(O)c1cc(Nc2nc(-c3ccccc3)cs2)ccc1O was read as UDG counter inactive and AID inh inconclusive.
`Cc1ccc(C(=O)C(C)OC(=O)c2c(C)noc2C)cc1` (stereo unspecified) gave UDG counter inactive and AID inh inactive.
`N#Cc1cccc(NC(=O)NCCNC(=O)Nc2cccc(C#N)c2)c1` gave UDG counter inactive and AID inh inactive.
CC(C)CNC(=O)CSc1nnc(-c2nn(Cc3ccccc3)c(=O)c3ccccc23)o1 was read as UDG counter inactive and AID inh inactive.
Screening Cc1cccc(-n2cc(-c3ccccc3)c3c(N4CCC(C)CC4)ncnc32)c1 returned UDG counter inactive and AID inh inconclusive.
CCOC(=O)C1=C(C)NC(=O)NC1c1cn(-c2ccccc2)nc1-c1ccc(OC(C)C)cc1 (stereo unspecified) was read as UDG counter inactive and AID inh 28µM.
`CCOc1ccccc1OCCCn1c(-c2ccc(Cl)cc2)nc2ccccc2c1=O` gave UDG counter inactive and AID inh inactive.
For O=C(NCCNCc1c[nH]c2ccccc12)c1cccs1 the results were UDG counter inactive and AID inh inactive.
For CCn1cc(C(=O)NCCc2ccccc2)c(=O)c2cc(S(=O)(=O)N3CCc4ccccc4C3)ccc21 the results were UDG counter inactive and AID inh inconclusive.
For Cc1nc2cccnc2n1C1CCN(S(=O)(=O)c2ccc(Cl)cc2)CC1 the results were UDG counter inconclusive and AID inh inactive.
For Cc1ccc(NC(=O)CCN2CCN(CCO)CC2)cc1C the results were UDG counter inactive and AID inh inactive.
Screening S=C(NN=C1CCCCCCCCCCC1)NC1CCCCC1 returned UDG counter inactive and AID inh inactive.
`Cc1nc(-c2ccncc2)[nH]c(=O)c1CC(=O)N(C)C(C)C(C)(C)C` (stereo unspecified) gave UDG counter inactive and AID inh inactive.
Cc1nc(-c2ccncc2)[nH]c(=O)c1CC(=O)N(C)C1CCCCC1 was read as UDG counter inactive and AID inh 28µM.
Cc1cc(-n2c(C)nc3ccccc3c2=O)ccc1NC(=O)c1cccc([N+](=O)[O-])c1C was read as UDG counter 89µM and AID inh inactive.
Screening Fc1ccc(CNC(=S)NCCc2ccc(Cl)cc2)cc1 returned UDG counter inactive and AID inh inactive.
`CC(C)Cc1nc2cccnc2n1C1CCN(S(=O)(=O)c2ccc3c(c2)CCCC3)CC1` gave UDG counter 79µM and AID inh inactive.
`Cc1cc(NC(=O)CCN2CCN(Cc3cccc4ccccc34)CC2)ccc1Br` gave UDG counter 89µM and AID inh inconclusive.
For Cc1cc(=O)oc2cc(OCC(=O)Nc3ccc(CCO)cc3)ccc12 the results were UDG counter inactive and AID inh inactive.
Screening COc1cc(OC)cc(C(=O)Nc2ccc3nc(N4CCC(C)CC4)cc(C)c3c2)c1 returned UDG counter inconclusive and AID inh 40µM.
Screening O=C(O)c1ccc(Nc2nc(-c3ccc(Cl)cc3)cs2)cc1O returned UDG counter inactive and AID inh 79µM.
CC(=O)[C@]1(O)Cc2c(O)c3c(c(O)c2[C@@H](O[C@H]2C[C@H](N)[C@H](O)[C@H](C)O2)C1)C(=O)c1ccccc1C3=O was read as UDG counter inactive and AID inh 11.2µM.
For CC(C)(C)c1ccc(OCc2nc3ccccc3n2CCOc2ccccc2)cc1 the results were UDG counter inactive and AID inh 31.6µM.
Screening COc1ccc(C)cc1COc1ccc(C#N)cc1OC returned UDG counter inactive and AID inh inactive.
`Cc1ccn2c(Nc3ccccc3)c(-c3c[nH]c4ccccc34)nc2c1` gave UDG counter inactive and AID inh inactive.
`O=C1c2ccccc2C(=O)C1(c1ccccc1)N1CCN(c2cccc(C(F)(F)F)c2)CC1` gave UDG counter inactive and AID inh 25µM.
`COc1ccc(Oc2coc3cc(OC(=O)c4ccc5c(c4)OCO5)ccc3c2=O)cc1` gave UDG counter inactive and AID inh inactive.
For CCCCCCc1ccc(C(=O)Nc2ccc(C)cc2)cc1 the results were UDG counter inactive and AID inh inactive.
`CCOc1ccc(NC(=O)CN(c2ccc(Cl)cc2C)S(=O)(=O)c2ccccc2)cc1` gave UDG counter 89µM and AID inh inconclusive.
Screening COc1cc(/C=C(/C#N)C(=O)Nc2ccccc2C(F)(F)F)ccc1OCc1ccc(F)cc1 returned UDG counter inactive and AID inh inactive.
For O=C(NCc1cccnc1)C1c2ccccc2C(=O)N(Cc2ccccc2)C12CCCCC2 (stereo unspecified) the results were UDG counter inactive and AID inh inactive.
Screening CC(NC(N)=S)c1ccccc1 (stereo unspecified) returned UDG counter inactive and AID inh inactive.

Source: PubChem BioAssay (National Center for Advancing Translational Sciences (NCATS))
